In PubChem BioAssay AID1961 (Sanford-Burnham Center for Chemical Genomics, 2009) one finds cell count and activation data, which are given here for 42 compounds.

Experiment [1] is described as follows: GPR55 agonists via beta-arrestin recruitment, primary screen, imaging, U2OS cells, beta-arrestin-GFP redistribution (AID 1961).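 Also: U2OS osteosarcoma cells stably expressing GPR55 and beta-arrestin-GFP.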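 As to activation: plate controls were DMSO negative control for no effect and LPI positive control for full effect.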 Conditions: measured here: cytotoxicity, cells analyzed, at 10 µM. On the technique in general: Activated receptors often draw arrestin, which recruitment assays turn into a signal.
Experiment [2] deals with G-protein coupled receptor 55 (Homo sapiens) (UniProt Q9Y2T6). The experiment is described as above. Conditions: at 10 µM, stronger effect = higher value.

Values joined by “and” are separate entries in the source; they are usually repeats but may differ in a detail not shown here. Equal entries are not always repeated. About 140 (0.048%) of roughly 290,000 compounds were called active.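 The calls were made as follows: active = activation above 40% with more than 50 cells counted in the well; inconclusive = wells holding fewer than 50 cells, flagged as toxic or sparse; inactive = the rest.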 Many of the other results were omitted from the sample, so actives are more common in it than they were.

Chain of G-protein coupled receptor 55 (Homo sapiens) (Q9Y2T6 whole entry, looked up): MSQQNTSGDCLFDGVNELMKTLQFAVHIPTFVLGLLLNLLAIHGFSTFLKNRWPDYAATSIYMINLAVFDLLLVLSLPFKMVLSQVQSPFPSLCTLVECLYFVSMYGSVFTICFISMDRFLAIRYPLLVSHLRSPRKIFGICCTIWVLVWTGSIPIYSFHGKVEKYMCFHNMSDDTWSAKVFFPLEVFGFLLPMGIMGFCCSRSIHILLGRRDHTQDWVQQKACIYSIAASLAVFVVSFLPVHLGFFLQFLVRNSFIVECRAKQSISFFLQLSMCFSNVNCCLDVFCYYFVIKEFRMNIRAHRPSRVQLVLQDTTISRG

The compound `Cc1cccc(N(CC(=O)Nc2c(C)n(C)n(-c3ccccc3)c2=O)S(C)(=O)=O)c1C` yielded a cell count in experiment [1] of 361 cells. In addition, the activation in experiment [2] is 0% (inactive).

As for `COc1cc2c3nnc(-c4ccc(F)cc4)c-3cn(Cc3ccccc3F)c2cc1OC`, in experiment [1], the cell count was 274 cells. In addition, in experiment [2], the activation is 76.7% (active).

For `Cc1ccc(S(=O)(=O)NC2=C(N3CCN(c4ccccc4F)CC3)C(=O)c3ccccc3C2=O)cc1`, the cell count in experiment [1] came to 421 cells. Besides, the activation in experiment [2] was -0.1% (inactive).

`CCC(=O)Nc1ccc(OC)cc1OC` displayed a cell count in experiment [1] of 375 cells. The activation in experiment [2] was -0.2% (inactive).

On to `CNc1nc(-c2ccc(Cl)cc2)cs1`, for which the cell count in experiment [1] was found to be 302 cells. For the same compound, the activation in experiment [2] is -1% (inactive).

As for `Cc1c(C2N3CC4(C)CN2CC(C)(C3)C4=O)c2ccccc2n1C` (centres undefined), the cell count in experiment [1] turned out to be 309 cells. Also, the activation in experiment [2] is 0.1% (inactive).

Compound `CCOc1ccc(NC(=O)C2CC(=O)N(c3cc(C)cc(C)c3)C2)cc1` (centres undefined) yielded a cell count in experiment [1] of 314 cells. For the same compound, the activation in experiment [2] is -0.1% (inactive).

For `CCOc1ccc2nc(Cl)sc2c1`, in experiment [1], the cell count is 247 cells. Further, the activation in experiment [2] was -0.1% (inactive).

For `O=[N+]([O-])c1ccc(N/N=C/c2sc(N3CCOCC3)nc2-c2ccccc2)c(S(=O)(=O)Nc2ccc(Cl)cc2)c1`, the cell count in experiment [1] was 392 cells. Further, the activation in experiment [2] was 18% (inactive).

In experiment [1], `Cn1c(SCC(=O)NNC(=O)Nc2ccc(Cl)cc2)nnc1-c1ccccc1` had a cell count of 332 cells. Also, the activation in experiment [2] is -0.1% (inactive).

In experiment [1], `O=C(CSc1nnc(CNc2ccc(F)cc2)n1CC1CCCO1)N1CCOCC1` (centres undefined) came in with a cell count of 336 cells. The activation in experiment [2] is 0.2% (inactive).

In experiment [1], `C=CCSc1nnc2n(CCc3ccccc3)c(=O)c3c4c(sc3n12)COC(C)(C)C4` came in with a cell count of 369 cells. In addition, the activation in experiment [2] was -0.1% (inactive).

Compound `CCOC(=O)C(CSCC(=O)c1ccc(Cl)cc1Cl)NC(=O)OC(C)(C)C` (centres undefined) came in with a cell count in experiment [1] of 359 cells. The activation in experiment [2] was -0.1% (inactive).

On to `O=C(O)c1cccc(CSc2nnc(-c3ccc(Cl)cc3)o2)c1`, for which, in experiment [1], the cell count was determined as 424 cells. Also, the activation in experiment [2] is 0.2% (inactive).

`COc1ccc(CN2CCNC(=O)C2CC(=O)NC2CCC2)c(OC)c1` (centres undefined) displayed a cell count in experiment [1] of 341 cells. Moreover, the activation in experiment [2] is -0.1% (inactive).

In experiment [1], `Cc1ccc(C(=O)N2CCN(c3ccccn3)CC2)cc1Cl` returned a cell count of 384 cells. For the same compound, the activation in experiment [2] is -0.2% (inactive).

Turning to `O=[N+]([O-])c1ccc(/C=C/C2=NN(c3ccccc3)C(c3ccco3)C2)cc1` (centres undefined), in experiment [1], the cell count is 311 cells. Also, in experiment [2], the activation was 120% (active).

`CCCN1C(=O)/C(=C/c2c(NCCCOCC)nc3c(C)cccn3c2=O)SC1=S` returned a cell count in experiment [1] of 462 cells. Also, the activation in experiment [2] is 5.7% (inactive).

In experiment [1], `CN(C)c1ccc(C(=O)/C=C/c2ccccc2)cc1` gave a cell count of 254 cells. For the same compound, in experiment [2], the activation is -0.3% (inactive).

In experiment [1], `Cc1ccc(-c2ccc(CO)o2)cc1N` registered a cell count of 282 cells. For the same compound, the activation in experiment [2] was -0.3% (inactive).

In experiment [1], `Cc1cccc(OCc2n(CC(=O)OC3CC(C)CCC3C(C)C)c3ccccc3[n+]2C)c1` (centres undefined) yielded a cell count of 339 cells. For the same compound, the activation in experiment [2] was 81.2% (active).

In experiment [1], `COc1cccc(-c2nnc3n2N=C(c2cc(OC)ccc2OC)CS3)c1` displayed a cell count of 449 cells. Moreover, the activation in experiment [2] is -0.1% (inactive).

In experiment [1], `O=S(=O)(c1cccc(-c2nn3c(-c4ccncc4)nnc3s2)c1)N1CCOCC1` showed a cell count of 342 cells. Besides, the activation in experiment [2] is -0.2% (inactive).

In experiment [1], `CCOCCCNc1nc2c(C)cccn2c(=O)c1/C=C1\SC(=S)N(C(C)CC)C1=O` (centres undefined) showed a cell count of 390 cells. Besides, in experiment [2], the activation is 69.7% (active).

As for `Cc1ccc(N(CC(=O)NC2CCCC2)C(=O)Cn2nnc(-c3ccccc3F)n2)cc1`, the cell count in experiment [1] was determined as 388 cells. Moreover, the activation in experiment [2] is 0% (inactive).

`O=C(CC1CCCCC1)Nc1ccccc1-c1ccccc1` yielded a cell count in experiment [1] of 361 cells. Moreover, in experiment [2], the activation is -0.4% (inactive).

In experiment [1], `CCOc1ccccc1C(=O)Oc1ccc2ccc(=O)oc2c1` had a cell count of 397 cells. In experiment [2], the activation is 0.9% (inactive).

Regarding `O=[N+]([O-])c1ccc(N/N=C/c2sc(N3CCOCC3)nc2-c2ccccc2)c(S(=O)(=O)Nc2ccccc2Cl)c1`, the cell count in experiment [1] stood at 413 cells. Moreover, the activation in experiment [2] was 22.5% (inactive).

The compound `Cc1cccc(CC(=O)N2CCOCC2)c1` gave a cell count in experiment [1] of 411 cells. For the same compound, the activation in experiment [2] was 1.4% (inactive).

Turning to `COc1ccc(C2CC(c3ccc(F)cc3)=NN2c2ccccc2)cc1OC` (centres undefined), the cell count in experiment [1] came to 391 cells. In experiment [2], the activation is -0.1% (inactive).

As for `Cc1cc(C(F)(F)F)nc(SCCN2CCCCC2)c1C#N`, the cell count in experiment [1] was found to be 404 cells. Moreover, in experiment [2], the activation was -0.2% (inactive).

Regarding `COc1ccccc1NC(=O)CSCc1ccc([N+](=O)[O-])cc1`, in experiment [1], the cell count came to 415 cells. In addition, the activation in experiment [2] is -0.1% (inactive).

On to `CCOc1cccc(-c2nnc3n2N=C(c2cc(OC)ccc2OC)CS3)c1`, for which, in experiment [1], the cell count came out at 276 cells. The activation in experiment [2] was 100% (active).

In turn, `COc1ccc(Nc2ncc3c(n2)CC(c2ccccc2)CC3=O)cc1` (centres undefined) registered a cell count in experiment [1] of 306 cells. Further, the activation in experiment [2] was -0.1% (inactive).

For the compound `Cc1cccc2nc(COc3ccc(Cl)c4cccnc34)cn12`, the cell count in experiment [1] was 263 cells. Further, the activation in experiment [2] is 80.9% (active).

Consider `CC1CCC(C(C)C)C(OC(=O)Cn2c(-c3ccccc3)[n+](C)c3ccccc32)C1` (centres undefined), for which the cell count in experiment [1] is 252 cells and 322 cells. The activation in experiment [2] is -0.3% (inactive).

`Cc1ccc(C(=O)NC2(C(F)(F)F)NC(=O)N(c3ccc(Cl)cc3)C2=O)cc1` (centres undefined): the cell count in experiment [1] came out at 333 cells. Also, the activation in experiment [2] is -0.3% (inactive).

As for `CCOc1ccc(OCCOCCN2CCOCC2)cc1`, the cell count in experiment [1] was 322 cells. In addition, the activation in experiment [2] is -0.1% (inactive).

With `Cc1ccccc1OCc1n(CC(=O)OC2CC(C)CCC2C(C)C)c2ccccc2[n+]1C` (centres undefined), in experiment [1], the cell count is 276 cells and 236 cells. Also, the activation in experiment [2] was 68% (active).

As to `CC1CCC(C(C)C)C(OC(=O)Cn2c(-c3ccc(Br)cc3)[n+](C)c3ccccc32)C1` (centres undefined), in experiment [1], the cell count is 411 cells and 208 cells. Further, the activation in experiment [2] is 103% (active) and 106% (active).

In turn, `Cc1nc2ccc(NC(=O)CCC3CCCC3)cc2s1` displayed a cell count in experiment [1] of 329 cells. In addition, the activation in experiment [2] is -0.1% (inactive).

`FC(F)(F)c1cc(C(F)(F)F)c2ccc(N/N=C/c3cccc(Cl)c3)nc2n1`: in experiment [1], the cell count was 390 cells. In experiment [2], the activation was 59.1% (active).
